In the supplement of paper PMC9399229:
Where a name gives a salt, the structure may show the parent alone. The full ranking holds about 1,900 compounds; the median of “relative cell viability (CellTiter-Glo), compound plus cabozantinib, relative to the cabozantinib arm (arm median 1.05; reference not stated)” is about 1.1, and the lowest 2% start at about 0.15. The sample holds the lowest values, similar compounds and a random draw of the others, so the mix is not that of the screen.

test system: Hep3B; assay: relative cell viability (CellTiter-Glo), compound plus cabozantinib, relative to the cabozantinib arm (arm median 1.05; reference not stated) (fraction); higher = more viable cells (less growth inhibition); details: cabozantinib 2 µM; 4 days

| SMILES | relative cell viability |
| --- | --- |
| Fc1cc(-c2cccc3ncc(-c4cnn(C5CCNCC5)c4)nc23)cc(F)c1CN1CCOCC1 | 1.11 |
| CCOC(=O)C1=C(C)NC(C)=C(C(=O)OC)C1c1cccc(Cl)c1Cl (stereo unspecified) [Felodipine] | 1.11 |
| CN1CCN2c3ncccc3Cc3ccccc3C2C1 (stereo unspecified) [Mirtazapine] | 1.01 |
| O=C(O[C@H]1CN2CCC1CC2)N1CCc2ccccc2[C@@H]1c1ccccc1 [Solifenacin succinate] | 1.11 |
| O=C1NC(=O)[C@@H](c2cn3c4c(cccc24)CCC3)[C@@H]1c1c[nH]c2ccccc12 [Tivantinib (ARQ 197)] | 0.835 |
| CC(C)n1c(/C=C/C(O)CC(O)CC(=O)O)c(-c2ccc(F)cc2)c2ccccc21 (stereo unspecified) [Fluvastatin Sodium] | 1.14 |
| CC[C@H]1[C@@H](O)[C@@H]2[C@H](CC[C@]3(C)[C@@H]([C@H](C)CCC(=O)O)CC[C@@H]23)[C@@]2(C)CC[C@@H](O)C[C@@H]12 [Obeticholic Acid] | 1.12 |
| COc1ccc(-c2ccc3c(N4CCOCC4)nc(N4C[C@@H](C)O[C@@H](C)C4)nc3n2)cc1CO | 0.773 |
| CNc1ncnc2c1ncn2[C@@H]1O[C@H](CO)[C@@H](O)[C@H]1O [N6-methyladenosine (m6A)] | 1.21 |
| COc1nc(N)nc2c1ncn2[C@@H]1O[C@H](CO)[C@@H](O)[C@@H]1O [Nelarabine] | 1.17 |
| COc1ccc(C[C@H](N)C(=O)N[C@H]2[C@@H](O)[C@H](n3cnc4c(N(C)C)ncnc43)O[C@@H]2CO)cc1 [Puromycin 2HCl] | 0.0197 |
| S=C(NCc1ccc2c(c1)OCO2)N1CCN(c2ncnc3c2oc2ccccc23)CC1 [Amuvatinib (MP-470)] | 1.03 |
| C=CCn1c(=O)c2cnc(Nc3ccc(N4CCN(C)CC4)cc3)nc2n1-c1cccc(C(C)(C)O)n1 | 0.144 |
| Cc1cnc(Nc2ccc(N3CCN(C)CC3)cc2)nc1Nc1cccc(S(=O)(=O)NC(C)(C)C)c1 | 0.281 |
| C=CC(=O)Nc1cccc(Sc2nc(Nc3ccc(N4CCN(C)CC4)cc3)ncc2Cl)c1 | 0.747 |
| C=CC(=O)Nc1ccc2ncnc(Nc3ccc(OCc4cccc(F)c4)c(Cl)c3)c2c1 | 0.775 |
| CCCc1ccc(OCC(=O)N(Cc2nc(-c3cccnc3)no2)C(C)C)cc1 | 1.16 |
| C#C[C@]1(O)CC[C@H]2[C@@H]3CCC4=CC(=O)CC[C@@H]4[C@H]3CC[C@@]21C [Norethindrone] | 1.06 |
| CC1(C)S[C@@H]2[C@H](NC(=O)[C@H](N)c3ccccc3)C(=O)N2[C@H]1C(=O)O [Ampicillin sodium] | 1.16 |
| CC1(C)S[C@@H]2[C@H](NC(=O)[C@H](N)c3ccccc3)C(=O)N2[C@H]1C(=O)O [Ampicillin Trihydrate] | 1.08 |
| O=C(/C=C/c1ccc(CN(CCO)CCc2c[nH]c3ccccc23)cc1)NO [LAQ824 (Dacinostat)] | 0.11 |
| OCc1c[nH]c2ccccc12 [Indole-3-carbinol] | 1.11 |
| O=C(O)CCCc1c[nH]c2ccccc12 [3-Indolebutyric acid (IBA)] | 1.07 |

| SMILES | relative cell viability |
| --- | --- |
| OC[C@H]1O[C@H](O[C@]2(CCl)O[C@H](CCl)[C@@H](O)[C@@H]2O)[C@H](O)[C@@H](O)[C@H]1Cl [Sucralose] | 1.05 |
| CN1CCC(CNc2ccc3ncc(-c4cccc(OC(F)(F)F)c4)n3n2)CC1 [SGI-1776 free base] | 0.976 |
| COc1cccc2c1c(O)c(C(=O)N(C)c1ccc(C(F)(F)F)cc1)c(=O)n2C [Tasquinimod] | 1.19 |
| Cc1cccc(-c2nn3c(c2-c2ccnc4ccc(C(N)=O)cc24)CCC3)n1 | 0.91 |
| CC(=O)OCOC(=O)CN(CC(=O)OCOC(C)=O)c1ccccc1OCCOc1ccccc1N(CC(=O)OCOC(C)=O)CC(=O)OCOC(C)=O | 1.22 |
| CCc1cc(Nc2nccc(-c3c(-c4ccc(OC)c(C(=O)Nc5c(F)cccc5F)c4)nc4ccccn34)n2)c(OC)cc1N1CCC(N2CCN(S(C)(=O)=O)CC2)CC1 | 1.32 |
| CCOC(=O)C1=C(N)Oc2ccc(Br)cc2C1C(C#N)C(=O)OCC (stereo unspecified) | 1.02 |
| CC(C(=O)O)c1ccc(C(=O)c2cccs2)cc1 (stereo unspecified) [Suprofen] | 1.11 |
| COc1ccc(C[C@H](NC(=O)[C@H](C)NC(=O)CN2CCOCC2)C(=O)N[C@@H](Cc2ccccc2)C(=O)[C@@]2(C)CO2)cc1 | 0.23 |
| O=C(O)c1cc(C(F)(F)F)ccc1N1CC[C@H](OCc2ccccn2)C1 | 0.958 |
| CCN1C[C@H](C)n2c(c(O)c3c(=O)n(Cc4ccc(F)c(Cl)c4)nc(C(=O)NC)c32)C1=O | 1.14 |
| Cc1cccc(C)c1NC(=O)C1CCCCN1C (stereo unspecified) [Mepivacaine HCl] | 1.03 |
| COc1ccc(S(=O)(=O)N(CCO)c2ccccc2CN(C)C/C=C/c2ccc(Cl)cc2)cc1 [KN-93 Phosphate] | 1.14 |
| CC(C)C(=O)Oc1ccc(CO)cc1[C@H](CCN(C(C)C)C(C)C)c1ccccc1 [Fesoterodine Fumarate] | 1.1 |
| C[C@@H](CN1CC(=O)NC(=O)C1)N1CC(=O)NC(=O)C1 [Dexrazoxane HCl (ICRF-187, ADR-529)] | 1.1 |
| CN1CCN(CCOc2cc(OC3CCOCC3)c3c(Nc4c(Cl)ccc5c4OCO5)ncnc3c2)CC1 [Saracatinib (AZD0530)] | 1.09 |
| Cn1cc(/C=C2\C(=O)Nc3cccnc32)c2ccccc21 | 1 |
| CC(=O)S[C@@H]1CC2=CC(=O)CC[C@]2(C)[C@H]2CC[C@@]3(C)[C@@H](CC[C@@]34CCC(=O)O4)[C@H]12 [Spironolactone] | 1.1 |
| COc1cc(F)c(F)c(Nc2ccc(I)cc2F)c1NS(=O)(=O)C1(C[C@H](O)CO)CC1 [Refametinib (RDEA119, Bay 86-9766)] | 0.196 |
| Cn1c(=O)c2c(ncn2CC(O)CO)n(C)c1=O (stereo unspecified) [Dyphylline] | 1.22 |
| Cn1c(=O)c(F)c(Nc2ccc(I)cc2F)c2c(=O)n(C[C@@H](O)CO)cnc21 | 0.14 |
| CC1=C(C(=O)OC2CCCCC2)C(c2ccc([N+](=O)[O-])cc2)C2=C(CC(C)(C)CC2=O)N1 (stereo unspecified) | 1.31 |
| Cc1c(OCC(F)(F)F)ccnc1C[S+]([O-])c1nc2ccccc2[nH]1 (stereo unspecified) [Lansoprazole] | 1.2 |
